Screening data deposited in PubChem by National Center for Advancing Translational Sciences (NCATS).
This is a sample that favours compounds with a hit; in the whole collection about 11% have one here.
ALDH1A1 block – qHTS Assay for Inhibitors of Aldehyde Dehydrogenase 1 (ALDH1A1); Aldehyde dehydrogenase 1A1 (Homo sapiens), P00352; Purified ALDH1A1, NADH fluorescence, propionaldehyde substrate; Potency, µM (highest dose often 75.3 µM), hits mostly inhibitors; hit rate 7.3% among 220,000; AID 1030, 2008
Target sequence (P00352 whole entry, looked up): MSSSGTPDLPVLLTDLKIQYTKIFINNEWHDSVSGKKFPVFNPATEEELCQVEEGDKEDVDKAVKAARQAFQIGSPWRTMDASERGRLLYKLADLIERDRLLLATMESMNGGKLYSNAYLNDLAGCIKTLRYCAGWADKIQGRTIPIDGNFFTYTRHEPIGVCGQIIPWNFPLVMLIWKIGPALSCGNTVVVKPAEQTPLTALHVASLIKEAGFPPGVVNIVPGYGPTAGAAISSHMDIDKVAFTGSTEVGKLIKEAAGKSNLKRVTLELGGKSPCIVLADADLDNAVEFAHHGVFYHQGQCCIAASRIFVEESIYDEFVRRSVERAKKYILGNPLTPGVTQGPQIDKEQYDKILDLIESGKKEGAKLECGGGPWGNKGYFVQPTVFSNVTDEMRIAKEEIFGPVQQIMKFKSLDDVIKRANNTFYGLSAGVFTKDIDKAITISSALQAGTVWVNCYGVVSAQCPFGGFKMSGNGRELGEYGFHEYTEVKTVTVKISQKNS
HPGD inh – qHTS Assay for Inhibitors of HPGD (15-Hydroxyprostaglandin Dehydrogenase); 15-hydroxyprostaglandin dehydrogenase [NAD(+)] (Homo sapiens), P15428; purified HPGD, NADH fluorescence kinetic, PGE2 substrate; Potency, µM, hits mostly inhibitors; hit rate 4.3% among 150,000
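NADH formation kinetics: reaction with 30 uM PGE2 and 1 mM NAD+ (final), 20 nM enzyme, Tris-HCl pH 8 with Tween 20, after 15 min compound preincubation at room temperature. Fluorescence change, last versus first of five reads.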
PNC assembly inh – High Content Assay for Compounds that inhibit the Assembly of the Perinucleolar Compartment; PC3M PTB-GFP, PNC prevalence imaging, 16 h; active compounds read low; activity change (PNC), negative = inhibition, % at 10 µM; hit rate 3.1% among 140,000; AID 2417, 2010;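 active = readout at or below -70, meaning at least 70% loss of cells showing the perinucleolar compartment, a nuclear body marking cancer cells; inconclusive = readout between -30 and a set limit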
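Read-out is percentage of cells bearing a perinucleolar compartment, from automated 20x imaging of fixed, Hoechst-stained PC3M PTB-GFP cells. Cells were seeded 4 h, then exposed 16 h to compound (23 nl of library stock) in duplicate plates.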
A number is an active result; - = inactive; ? = inconclusive; . = no result shown; [ ] = remark or other dose. Unless noted, calls follow the shape of the dose curve; as a rule, active = well fitted inhibition curve with a large enough effect (not every such curve was filed as active); inconclusive = small, poorly fitted or top-dose-only effect, or another doubt; inactive = no such curve, though single readings can be large or run the other way.

SMILES | ALDH1A1 block | HPGD inh | PNC assembly inh
O=C(/C=C/c1cn(CC(O)CN2CCCCCC2)c2ccccc12)c1cccs1 (configuration not stated) | - | - | ?
Cc1noc(C)c1CCC(=O)N1CCCC(CCC(=O)NCc2ccc(F)c(F)c2)C1 (configuration not stated) | - | . | .
COc1cc(/C=N/NC(=O)c2cccc([N+](=O)[O-])c2)ccc1OCc1ccccc1 | ? | ? | -
Cc1ccc(N(CC(N)=O)C2SC(=O)N(Cc3cccc(C(=O)O)c3)C2=O)cc1 (configuration not stated) | 20µM | - | -
Cc1ccc(N(C(=O)c2ccco2)C2C=CS(=O)(=O)C2)cc1 (configuration not stated) | - | . | .
C/C(=N\Nc1ccc(F)cc1F)c1ccc(Br)s1 | 13µM | . | .
O=C(/C=C/c1cccc(Br)c1)NCC1CCCCC1 | 11µM | - | -
O=C(NC1CCCCC1)Oc1cccc2ccccc12 | - | . | .
O=C(NN1C(=O)c2cc(Br)ccc2NC1c1cc(Br)cc(Br)c1O)c1ccncc1 (configuration not stated) | - | - | -
Cc1ccccc1OCCN1CCC(Cc2ccccc2)CC1 | - | . | .
O=C(NCc1ccco1)c1cccc(S(=O)(=O)N2CCOCC2)c1 | - | - | ?
COC(=O)c1cc(C(=O)c2ccccc2)n2c(=O)/c(=C\N(C)C)sc12 | 3.2µM | . | .
O=C(NC(Cc1ccccc1)C(=O)O)/C(=C/c1ccco1)NC(=O)c1cccc(Br)c1 (configuration not stated) | - | - | -
COc1cccc(OCC(=O)O)c1 | - | . | .
Cc1nc2nc(SCC(=O)C(C)(C)C)[nH]c2cc1Br | ? | ? | -
CCOC(=O)c1ccc(N/C=C\C(=O)c2cccc(OC)c2)cc1 | ? | - | -
C/C(=C1/SC(=S)N(CCC(=O)O)C1=O)c1ccc(O)cc1 | ? | 17.8µM | -
Cc1c(-c2ccccc2)sc(Br)c1C(=O)N1CCOCC1 | - | 1.6µM | -
CN=C1NN=C(c2cc(C)n(-c3c(C)n(C)n(-c4ccccc4)c3=O)c2C)CS1 | - | - | -
CCc1ccc(C(=O)NC(CCSC)C(=O)OC)cc1 (configuration not stated) | - | . | .
O=C(CN1CCN(Cc2ccccc2)CC1)Nc1ccccc1-c1ccccc1 | 11µM | . | .
O=C(Nc1ccc(S(=O)(=O)Nc2nccs2)cc1)c1ccc(F)c(S(=O)(=O)N2CCOCC2)c1 | 5µM | . | .
Cc1ccc(-c2noc(-c3ccoc3C)n2)cc1 | - | . | .
CCCc1cc(=O)c2c(O)cccc2o1 | - | . | .
CCOc1cc(CNc2ncc(-c3ccc(OC)cc3)n2C)ccc1O | 14µM | - | -
SMILES | ALDH1A1 block | HPGD inh | PNC assembly inh
CCOC(=O)c1cc(NC(=O)Nc2nccs2)c(C)nc1C | - | - | ?
COc1ccccc1Oc1ncnc2c1oc1ccccc12 | - | . | .
c1cncc(-c2nccc(NCc3cccs3)n2)c1 | 11.2µM | . | .
Cc1onc(-c2c(F)cccc2Cl)c1C(=O)N1CCN(S(C)(=O)=O)CC1 | - | - | -
CC1CCC2(CC1)NC(=O)N(CC(=O)Nc1ccccc1-c1ccccc1)C2=O (configuration not stated) | - | . | .
Cc1nn(-c2ccccc2)c(Cl)c1/C=N/NC(=O)c1ccco1 | - | - | -
COc1ccccc1C(=O)O/N=C(/c1ccncc1)c1ccc([N+](=O)[O-])cc1 | 20µM | . | .
O=C(NCc1cccs1)Nc1cccs1 | 18µM | ? | -
S=C(Nc1ccc(Cl)c(Cl)c1)NC1CCN(Cc2ccccc2)CC1 | - | - | -
C/C(Cl)=C\Cn1c(N2CCCCCC2)nc2c1c(=O)n(C)c(=O)n2C | 3.5µM | - | -
S=C(Nc1ccccc1)N1CCn2cccc2C1c1cccnc1 (configuration not stated) | - | - | -
CC(=O)Nc1ccc(NC(=O)CSc2nnc(CNc3ccc(F)cc3)n2CC2CCCO2)cc1 (configuration not stated) | - | . | .
O=C(O)c1ccc(NC(=O)c2cccc(N3C(=O)C4C5CCC(C5)C4C3=O)c2)cc1 (configuration not stated) | - | - | -
Cc1cc(C)c(NC(=O)c2ccccc2C(=O)c2ccccc2)c(C)c1 | - | . | .
C/C=C/C(=O)Nc1nnc(-c2ccccc2C)s1 | - | . | .
COc1ccc(C(=O)Nc2nc3c(s2)Cc2cc(OC)ccc2-3)cc1 | 22µM | - | -
CCCCNC(=O)COC(=O)c1ccc(NC(C)=O)cc1 | - | . | .
COc1ccc(C(O)c2nccc3cc(OC)c(OC)cc23)cc1OC (configuration not stated) | - | . | .
COc1ccccc1C1OC2=C(Nc3ccc([N+](=O)[O-])cc3N2)C1=O (configuration not stated) | - | . | .
Cc1cccc(-n2c(SCC(=O)Nc3nnc(C)s3)nnc2-c2ccoc2C)c1 | ? | - | -
Cc1cc(C)nc(NS(=O)(=O)c2ccc(N/C=C\C(=O)c3ccc(Cl)cc3)cc2)n1 | - | - | -
CC(C)(C)c1ccc(-c2nnc(SCC(=O)Nc3sc4c(c3C#N)CCCC4)o2)cc1 | - | - | -
CC/C=C\C/C=C\C/C=C\C/C=C\C/C=C\C/C=C\CCC(N)=O | - | - | .
Cc1ccc2nc(NC(=O)C3CC(=O)N(Cc4ccco4)C3)sc2c1 (configuration not stated) | - | . | .
Cc1ccc(N2CC(C(=O)Nc3cc(C)on3)CC2=O)cc1 (configuration not stated) | - | - | -
SMILES | ALDH1A1 block | HPGD inh | PNC assembly inh
N#CCCN(Cc1cccnc1)C(=S)NC(=O)c1ccco1 | 11.2µM | . | .
C=CCn1c(-c2ccc(Cl)cc2)c[nH]c1=S | 1.4µM | 11µM | -
O=C(CNS(=O)(=O)c1ccccc1Br)OCC(=O)N1CCc2ccccc21 | - | - | -
O=C(Nc1ccccc1C(=O)N1CCOCC1)c1cccc(S(=O)(=O)N2CCCC2)c1 | - | - | -90
COc1ccccc1CNc1ccnc(-c2ccccc2OC)n1 | - | . | .
Oc1cc2c(cc1O)[C@@H]1c3ccc(O)c(O)c3OC[C@]1(O)C2 | - | 11µM | .
Cc1cccc(NS(=O)(=O)c2ccc(C)c(C(=O)OCC(=O)Nc3cc(C)on3)c2)c1 | ? | - | -100
COc1ccccc1NS(=O)(=O)c1cc(NC(=O)Nc2ccc(Cl)cc2Cl)ccc1N1CCCCC1 | ? | ? | -
CCOc1ccc(-n2c(Cc3cc(=O)[nH]c(=O)[nH]3)nnc2SCC(=O)Nc2nnc(C)s2)cc1 | - | . | .
O=C(c1cccc(Cl)c1)N1CCN(c2ccccn2)CC1 | ? | - | -
COc1c([N+](=O)[O-])c(=O)n(-c2ccccc2)c2ccccc12 | - | - | -
O=C(NCc1ccco1)/C(=C\c1cccs1)NC(=O)c1ccco1 | - | . | .
CCOC(=O)C(=NCCCN(C)C)NNc1cc(C(F)(F)F)ccc1Cl | - | . | .
COc1ccc(CCNC(=O)CSc2ccc(-c3cccs3)nn2)cc1OC | - | . | .
Cc1c(-c2ccncc2)oc2ccc(Br)cc2c1=O | - | . | .
Cc1ccc(C)n1NC(=O)c1ccccc1 | - | - | -
C=CCn1c(SCC(=O)NC23CC4CC(CC(C4)C2)C3)nc2cc(C(=O)O)ccc2c1=O | 13µM | . | .
